Bioassay records as filed in PubChem BioAssay.
The list is not random: actives were taken first. Their share in the collection is about 0.99%.
Keap1-Nrf2 PPI – Keap1-Nrf2 protein-protein interaction inhibitors, primary screen, biochemical, fluorescence polarization, single point; AID 504523, 2011; inhibition, % at 9.4 µM; 0.15% of 340,000 active; Kelch-like ECH-associated protein 1 (Homo sapiens), Q14145; Keap1 Kelch-Nrf2 peptide fluorescence polarization, 1536-well; in the data active = inhibition above about 12%;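 also: human Keap1 Kelch domain with fluorescein labeled Nrf2 9mer peptide probe; 0% = neutral control wells and 100% = peptide positive control; higher means more block of Keap1 binding to Nrf2 peptide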
LANA-H2B inh – blockers of LANA interaction with H2A/H2B – biochemical, FP readout, HTS, primary screen | inhibition, % (no concentration beside the values) | Protein LANA1 (Human herpesvirus 8 type P (isolate GK18)), Q9QR71 | 0.6% of 320,000 active | cell-free LANA-H2A/H2B peptide, fluorescence polarization; in the data active = inhibition mostly above about 10%, no sharp cut-off; inactive = mostly below about 6.7%
Target sequence (Q9QR71 whole entry, looked up): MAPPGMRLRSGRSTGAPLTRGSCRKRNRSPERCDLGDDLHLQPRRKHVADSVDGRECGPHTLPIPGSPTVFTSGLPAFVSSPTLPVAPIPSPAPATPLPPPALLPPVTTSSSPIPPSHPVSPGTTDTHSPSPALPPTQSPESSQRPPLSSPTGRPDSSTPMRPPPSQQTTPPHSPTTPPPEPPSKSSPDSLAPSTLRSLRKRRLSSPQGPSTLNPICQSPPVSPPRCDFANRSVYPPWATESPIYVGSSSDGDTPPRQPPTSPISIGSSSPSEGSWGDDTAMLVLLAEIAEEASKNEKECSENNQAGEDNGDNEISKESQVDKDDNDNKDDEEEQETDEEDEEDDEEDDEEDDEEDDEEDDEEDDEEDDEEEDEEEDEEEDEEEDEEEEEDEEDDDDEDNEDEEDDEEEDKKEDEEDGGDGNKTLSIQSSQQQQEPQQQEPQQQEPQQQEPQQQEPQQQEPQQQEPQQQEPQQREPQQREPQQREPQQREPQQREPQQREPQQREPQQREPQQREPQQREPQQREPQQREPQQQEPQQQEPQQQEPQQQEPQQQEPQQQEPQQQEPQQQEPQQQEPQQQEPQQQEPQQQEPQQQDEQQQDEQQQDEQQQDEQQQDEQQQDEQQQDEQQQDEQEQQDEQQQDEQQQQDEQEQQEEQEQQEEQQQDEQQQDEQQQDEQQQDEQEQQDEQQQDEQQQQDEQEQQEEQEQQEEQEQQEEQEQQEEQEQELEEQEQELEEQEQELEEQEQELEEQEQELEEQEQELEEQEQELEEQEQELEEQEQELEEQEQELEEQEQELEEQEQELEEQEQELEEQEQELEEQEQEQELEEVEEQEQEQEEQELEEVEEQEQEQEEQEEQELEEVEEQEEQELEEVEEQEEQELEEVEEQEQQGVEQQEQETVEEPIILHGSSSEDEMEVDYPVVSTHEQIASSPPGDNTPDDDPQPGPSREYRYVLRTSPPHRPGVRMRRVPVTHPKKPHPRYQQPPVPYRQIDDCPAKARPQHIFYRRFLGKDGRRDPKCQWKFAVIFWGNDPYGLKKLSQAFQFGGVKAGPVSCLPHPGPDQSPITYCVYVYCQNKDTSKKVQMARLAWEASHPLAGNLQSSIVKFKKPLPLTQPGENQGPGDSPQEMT
RTF Ca sens inh – cardiac RTF calcium sensitivity inhibitors, primary screen, biochemical, IANBD-TnC fluorescence, EC70 calcium. IANBD-labeled cardiac RTF, Ca2+ fluorescence. AID 493244, 2011. inhibition, % at 7.15 µM. Troponin I, cardiac muscle (Homo sapiens) + Troponin T, cardiac muscle (Homo sapiens) + …. 0.12% of 340,000 active;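 active = inhibition above the mean inhibition of all tested compounds plus 3 SD, cut at about 17% in these data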;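 also: assay run at fixed EC70 calcium of 1.6 mM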
C-LANA FP – inhibitors of KSHV C-LANA binding to DNA, primary screen, biochemical, fluorescence polarization, FAM-LBS DNA, MBP-C-LANA, single point; inhibition, % at 9 µM; 0.078% of 340,000 active;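 active = highest replicate inhibition at or above 60% at 9 µM, even if other replicates fall short; inactive = all replicates below 60% inhibition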;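 also: 0% = neutral control wells and 100% = 4 µM acridine orange control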
cardiac RTF act – cardiac RTF calcium sensitivity activators, primary screen, biochemical, IANBD-TnC fluorescence, EC20 calcium. Troponin I, cardiac muscle (Homo sapiens) + Troponin T, cardiac muscle (Homo sapiens) + …. IANBD-labeled TnC RTF fluorescence at EC20 calcium; 0% EC20 calcium, 100% full calcium. activation, % at 7.2 µM. 0.24% of 340,000 active;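 active = activation above the mean over all tested compounds plus 3 SD, cut at about 30% in these data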;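 also: rise in fluorescence read as greater calcium sensitivity of cardiac thin filaments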
The depositor's hits bear a star.

How did CC(NC(=O)C(=O)NN=C1CCCCCC1)c1ccccc1 (stereo unspecified) do in these assays?
Keap1-Nrf2 PPI: 2; LANA-H2B inh: -6; RTF Ca sens inh: -7; C-LANA FP: -2; cardiac RTF act: -3

Results for Cc1ccccc1Nc1nc(N)nc(COC(=O)CCS(=O)(=O)c2ccc(Cl)cc2)n1 ?
Keap1-Nrf2 PPI: 4; RTF Ca sens inh: -3; C-LANA FP: -1; cardiac RTF act: -8

What do the screens show for `CC(C)CN1CCN(Cc2ccc(CN3CCCCC3)s2)CC1CCO` (stereo unspecified)?
Keap1-Nrf2 PPI: -2; LANA-H2B inh: 41*; RTF Ca sens inh: -8; C-LANA FP: 0; cardiac RTF act: -5

How did COc1cccc(C(=O)Oc2ccc3ccc(O)cc3c2)c1 do in these assays?
LANA-H2B inh: -2

What do the screens show for `Nc1c(/C=C2/C=CC(=O)C(O)=C2)c(=O)nc2sc(CC(=O)N3CCOCC3)nn12`?
Keap1-Nrf2 PPI: -3; RTF Ca sens inh: -4; C-LANA FP: 110*; cardiac RTF act: 2

Results for CC1CC(C)CN(c2ccc([N+](=O)[O-])nc2)C1 (stereo unspecified) ?
Keap1-Nrf2 PPI: 2; LANA-H2B inh: 3; RTF Ca sens inh: -8; C-LANA FP: 1; cardiac RTF act: 8

Results for O=C(COC(=O)C1CC2CCCC(C1)C2=O)NNC(=O)c1ccccc1F (stereo unspecified) ?
Keap1-Nrf2 PPI: 6; LANA-H2B inh: 34*; RTF Ca sens inh: -6; C-LANA FP: 4; cardiac RTF act: -1

Results for Cc1ccc2c(Cl)c(C)c(N3CCCC3)nc2n1 ?
Keap1-Nrf2 PPI: -4; LANA-H2B inh: 1; RTF Ca sens inh: -13; C-LANA FP: 0; cardiac RTF act: 4

What do the screens show for `COc1cc2c(cc1OC)C(c1cccc([N+](=O)[O-])c1)N(C(=O)c1ccc(F)cc1)CC2` (stereo unspecified)?
Keap1-Nrf2 PPI: -5; LANA-H2B inh: 1; RTF Ca sens inh: 4; C-LANA FP: 1; cardiac RTF act: 4

How did CCOC(=O)/C(=C/C=C1\Sc2ccccc2N1CC)C(C)=O do in these assays?
Keap1-Nrf2 PPI: -59; LANA-H2B inh: -7; RTF Ca sens inh: -220; C-LANA FP: -9; cardiac RTF act: 128*

How did Cc1ccc(N(CC2CO2)S(=O)(=O)c2ccccc2[N+](=O)[O-])cc1 (stereo unspecified) do in these assays?
Keap1-Nrf2 PPI: -4; LANA-H2B inh: -1; RTF Ca sens inh: -5; C-LANA FP: -1; cardiac RTF act: -1

How did CCn1c(NC(=O)C(C)C)c2ccccc2nc1=O do in these assays?
Keap1-Nrf2 PPI: -1; LANA-H2B inh: 11*; RTF Ca sens inh: 6; C-LANA FP: -1; cardiac RTF act: -1

What do the screens show for `C=COCCNC(=O)C(=O)NC(C)C`?
Keap1-Nrf2 PPI: -4; LANA-H2B inh: 17*; RTF Ca sens inh: 2; C-LANA FP: -2; cardiac RTF act: 2

Results for Cc1ccc(S(=O)(=O)CCC(=O)OCC(=O)NC(C)c2ccccc2)cc1 (stereo unspecified) ?
Keap1-Nrf2 PPI: -4; LANA-H2B inh: 183*; RTF Ca sens inh: -5; C-LANA FP: -1; cardiac RTF act: 1

How did COc1ccccc1CN1CCNC(=O)C1CC(=O)NCc1cn(C)nc1C (stereo unspecified) do in these assays?
Keap1-Nrf2 PPI: 2; LANA-H2B inh: -5; RTF Ca sens inh: 2; C-LANA FP: 1; cardiac RTF act: 2

How did CCc1ccc(NC(=O)C(C)Nc2ccc(S(=O)(=O)NC(C)=O)cc2)cc1 (stereo unspecified) do in these assays?
Keap1-Nrf2 PPI: -9; LANA-H2B inh: 15*; RTF Ca sens inh: 1; C-LANA FP: 2; cardiac RTF act: -2

Results for O=C(C1CC(=O)N(c2ccc(Cl)cc2)C1)N1CCOCC1 (stereo unspecified) ?
Keap1-Nrf2 PPI: 3; LANA-H2B inh: 28*; RTF Ca sens inh: -8; C-LANA FP: 0; cardiac RTF act: -8

How did CCc1ccc(N2C(=O)CN(Cc3cccs3)C2=S)cc1 do in these assays?
Keap1-Nrf2 PPI: -1; LANA-H2B inh: active; RTF Ca sens inh: -4; C-LANA FP: -1; cardiac RTF act: -5

Results for CCOC(=O)C1CCN(C(=O)c2ccc(N3CCOCC3)c([N+](=O)[O-])c2)CC1 ?
Keap1-Nrf2 PPI: inconclusive; LANA-H2B inh: 21*; RTF Ca sens inh: -3; C-LANA FP: 0; cardiac RTF act: -3

How did COc1ccc(-c2cc(C(=O)OC3CCOC3=O)c3ccccc3n2)cc1 (stereo unspecified) do in these assays?
Keap1-Nrf2 PPI: -2; LANA-H2B inh: 1; RTF Ca sens inh: -1; C-LANA FP: 1; cardiac RTF act: -2

How did COCCN(CCOC)C(=O)c1ccc(NS(=O)(=O)c2ccc3[nH]c(=O)[nH]c3c2)cc1 do in these assays?
Keap1-Nrf2 PPI: 0; LANA-H2B inh: 33*; RTF Ca sens inh: -3; C-LANA FP: 0; cardiac RTF act: -1

How did CCNC(=O)c1sc2cc(C)ccc2c1Cl do in these assays?
Keap1-Nrf2 PPI: -3; LANA-H2B inh: 36*; RTF Ca sens inh: -7; C-LANA FP: 1; cardiac RTF act: 1

Results for CC(Oc1cccc2cccnc12)C(=O)N/N=C/c1ccc2c(c1)OCO2 (stereo unspecified) ?
Keap1-Nrf2 PPI: -1; LANA-H2B inh: 4; RTF Ca sens inh: -8; C-LANA FP: -5; cardiac RTF act: 11

What do the screens show for `O=C(CN1C(=O)NC2(CCCCCC2)C1=O)NCCc1ccc(F)cc1`?
Keap1-Nrf2 PPI: 0; RTF Ca sens inh: -4; C-LANA FP: 0; cardiac RTF act: -3

How did COc1ccc(-c2cc(C(F)(F)F)n3nc(C(=O)N(C)Cc4ccccc4)cc3n2)cc1OC do in these assays?
Keap1-Nrf2 PPI: -2; LANA-H2B inh: 18*; RTF Ca sens inh: -14; C-LANA FP: 0; cardiac RTF act: -3

Results for Nc1cc(C(=O)OCC(=O)NNC(=O)c2cccs2)ccc1Cl ?
Keap1-Nrf2 PPI: -4; LANA-H2B inh: 0; RTF Ca sens inh: 0; C-LANA FP: 0; cardiac RTF act: -3

How did Nc1c(C(=O)c2ccc(Cl)cc2)sc2nsc(SCCN3CCOCC3)c12 do in these assays?
Keap1-Nrf2 PPI: -7; LANA-H2B inh: -7; RTF Ca sens inh: -21; C-LANA FP: 0; cardiac RTF act: 33*

How did O=C(O)CN=C(NS(=O)(=O)c1ccc(Cl)cc1)c1ccccc1 do in these assays?
Keap1-Nrf2 PPI: -3; LANA-H2B inh: -2; RTF Ca sens inh: -12; C-LANA FP: 0; cardiac RTF act: -1

How did COc1ccc(C2=NS(=O)(=O)N(C)C(C(=O)NCc3ccc4c(c3)OCO4)=C2)cc1 do in these assays?
Keap1-Nrf2 PPI: 1; LANA-H2B inh: -2; RTF Ca sens inh: -1; C-LANA FP: 0; cardiac RTF act: 2
